# Laboratory results as given in PubChem BioAssay.
# Several values for one entry are separate records, joined by “and”; a condition that tells them apart may be missing. Equal values may be shown once. Inconclusive results are not listed. For some assays here: Entries with a potency or affinity are not part of this list. Activity calls are given as the source filed them.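 How the source made its calls, unless noted: active means compounds whose cell count with miR-34 switched on is under 0.7 times the count with it off; inactive means the rest.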
# Legend:
# [1] = target: ATP-dependent translocase ABCB1 (Homo sapiens) (UniProt P08183); experiment: MDR1 (ABCB1) efflux transporter inhibition, cell-based (AID 377; in the data active means fluorescence slope change above about 50%); conditions: MDR1-expressing cells, fluorescent substrate accumulation slope; stronger effect = higher value; concentration not given here
# ATP-dependent translocase ABCB1 (Homo sapiens), sequence (P08183 whole entry, looked up): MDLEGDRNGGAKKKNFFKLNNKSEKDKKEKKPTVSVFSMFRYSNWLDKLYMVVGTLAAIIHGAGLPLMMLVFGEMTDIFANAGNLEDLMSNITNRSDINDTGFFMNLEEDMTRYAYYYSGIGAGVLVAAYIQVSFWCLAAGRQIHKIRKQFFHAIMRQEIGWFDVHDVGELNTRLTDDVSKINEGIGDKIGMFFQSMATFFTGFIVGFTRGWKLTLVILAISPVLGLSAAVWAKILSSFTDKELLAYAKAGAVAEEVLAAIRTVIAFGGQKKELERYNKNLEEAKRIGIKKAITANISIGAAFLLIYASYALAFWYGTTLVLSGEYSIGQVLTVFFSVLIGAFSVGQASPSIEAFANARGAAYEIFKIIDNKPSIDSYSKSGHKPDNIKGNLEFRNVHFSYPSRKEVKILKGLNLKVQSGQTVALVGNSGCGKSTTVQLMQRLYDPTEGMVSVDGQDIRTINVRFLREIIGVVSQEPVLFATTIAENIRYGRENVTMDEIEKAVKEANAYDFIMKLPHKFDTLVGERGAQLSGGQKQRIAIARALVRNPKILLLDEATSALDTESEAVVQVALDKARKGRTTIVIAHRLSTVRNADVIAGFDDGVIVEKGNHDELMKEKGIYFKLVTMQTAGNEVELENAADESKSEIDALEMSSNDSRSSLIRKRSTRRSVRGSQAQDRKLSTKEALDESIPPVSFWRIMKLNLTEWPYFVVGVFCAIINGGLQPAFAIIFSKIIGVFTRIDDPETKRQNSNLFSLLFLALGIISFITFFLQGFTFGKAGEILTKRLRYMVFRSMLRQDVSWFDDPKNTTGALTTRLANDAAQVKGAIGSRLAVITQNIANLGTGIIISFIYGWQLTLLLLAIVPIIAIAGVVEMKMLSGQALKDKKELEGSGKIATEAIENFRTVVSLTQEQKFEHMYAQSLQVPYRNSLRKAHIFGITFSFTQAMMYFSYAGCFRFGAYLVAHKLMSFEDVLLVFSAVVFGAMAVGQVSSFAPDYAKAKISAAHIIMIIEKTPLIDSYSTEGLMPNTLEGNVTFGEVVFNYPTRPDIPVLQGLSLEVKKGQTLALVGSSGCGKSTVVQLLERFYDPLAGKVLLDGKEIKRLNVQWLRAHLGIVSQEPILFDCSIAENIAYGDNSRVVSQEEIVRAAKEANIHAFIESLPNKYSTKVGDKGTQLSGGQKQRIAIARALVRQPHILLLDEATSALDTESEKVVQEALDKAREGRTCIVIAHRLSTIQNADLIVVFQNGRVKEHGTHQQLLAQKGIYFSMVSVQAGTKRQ
# [2] = circadian clock period modulators, cell-based, LOPAC library, luminescence reporter (AID 2774; call rule not given here;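 further: values are relative to mean of DMSO wells on each plate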); conditions: circadian reporter cells, at 7 µM, actives lie on both sides
# [3] = hESC survival regulators, cell-based (AID 493140; call rule not given here;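 further: cells exposed to compounds for four days before counting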); conditions: human embryonic stem cell survival screen; stronger effect = higher value
# [4] = liver-stage malaria parasite growth inhibition, primary screen, cell-based, HepG2, luciferase luminescence, HepG2 viability (AID 624349; in the data active means parasite load remaining mostly below about 12%, no sharp cut-off; inactive means mostly above about 10%;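 further: 100% = mean of DMSO negative control wells on the same plate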); conditions: P. berghei liver stage in HepG2, luciferase luminescence, concentration not given here; parasite load remaining: stronger effect = lower value; viability: measured here: HepG2 viability without parasites
# [5] = system: Hepatitis C virus NS3 helicase; experiment: HCV NS3 helicase inhibitors, primary screen, biochemical, fluorescence polarization, LOPAC1280 library (AID 687035; in the data active means inhibition above about 37%); conditions: Purified HCV NS3 helicase, Cy5-dT15 ssDNA binding fluorescence polarization; stronger effect = higher value; concentration not given here
# [6] = Cy5 fluorescence quenching or enhancement artefacts, artefact control for HCV NS3 helicase inhibitor project, biochemical, LOPAC1280 (AID 687037; call rule not given here); conditions: Cy5-DNA-NS3h complex fluorescence interference counterscreen
# [7] = target: 6-phosphogluconate dehydrogenase, decarboxylating (Homo sapiens) (UniProt P52209); experiment: 6PGD enzyme inhibitors, primary screen, biochemical, human, recombinant enzyme, NADPH absorbance (AID 1159550;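 active means at least 20% inhibition of 6-phosphogluconate dehydrogenase activity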); conditions: recombinant 6PGD, NADPH absorbance 341 nm; at 10 µM; stronger effect = higher value
# 6-phosphogluconate dehydrogenase, decarboxylating (Homo sapiens), sequence (P52209 whole entry, looked up): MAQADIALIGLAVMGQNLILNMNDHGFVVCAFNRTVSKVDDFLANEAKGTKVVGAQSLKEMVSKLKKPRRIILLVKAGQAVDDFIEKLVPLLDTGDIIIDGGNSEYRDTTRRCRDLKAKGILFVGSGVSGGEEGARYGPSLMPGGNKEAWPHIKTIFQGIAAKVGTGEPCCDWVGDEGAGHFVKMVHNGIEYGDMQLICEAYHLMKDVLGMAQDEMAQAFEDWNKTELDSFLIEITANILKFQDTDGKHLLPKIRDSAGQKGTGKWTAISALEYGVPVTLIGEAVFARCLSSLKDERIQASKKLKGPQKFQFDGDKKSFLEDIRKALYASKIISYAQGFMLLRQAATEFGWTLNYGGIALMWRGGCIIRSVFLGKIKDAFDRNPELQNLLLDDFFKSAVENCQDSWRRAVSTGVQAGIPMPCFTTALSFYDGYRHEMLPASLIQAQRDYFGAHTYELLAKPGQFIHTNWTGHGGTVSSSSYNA
# [8] = sensitizers of A549 cells to miR-34 induction, primary screen, imaging, A549 dox-inducible miR-34, nuclei and caspase counts (AID 1347080); conditions: A549 miR-34 inducible, Hoechst nuclei count, 48 h
# [9] = phospholipid biosynthesis inhibitors in animal cells, primary screen, cell-based, LOPAC library, screen 4 (AID 1347384; call rule not given here); conditions: phospholipid biosynthesis inhibition screen, at 10 µM
# [10] = viability rescue of complex I mutant cybrids, primary screen, cell-based, galactose medium, ATP luminescence (AID 1645843;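 active means z-score of at least 1.8 in each of two replicates, scored against plate mean and spread of sample wells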;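 further: positive z means more ATP and so rescue of galactose-driven cybrid death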); conditions: complex I mutant cybrid cells, 72 h, stronger effect = higher value
# [11] = target: NAD(+) hydrolase SARM1 (Homo sapiens) (UniProt Q6SZW1); experiment: SARM1 TIR NADase inhibitors, cell lysate, NAD-Glo luminescence (AID 1508614;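 active means compound whose remaining NAD level is above about 45 nM, limit read from the data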); conditions: SAM-TIR HEK293T lysate NADase, at 1 µM, stronger effect = higher value
# NAD(+) hydrolase SARM1 (Homo sapiens), sequence (Q6SZW1 whole entry, looked up, the tested form may be a part): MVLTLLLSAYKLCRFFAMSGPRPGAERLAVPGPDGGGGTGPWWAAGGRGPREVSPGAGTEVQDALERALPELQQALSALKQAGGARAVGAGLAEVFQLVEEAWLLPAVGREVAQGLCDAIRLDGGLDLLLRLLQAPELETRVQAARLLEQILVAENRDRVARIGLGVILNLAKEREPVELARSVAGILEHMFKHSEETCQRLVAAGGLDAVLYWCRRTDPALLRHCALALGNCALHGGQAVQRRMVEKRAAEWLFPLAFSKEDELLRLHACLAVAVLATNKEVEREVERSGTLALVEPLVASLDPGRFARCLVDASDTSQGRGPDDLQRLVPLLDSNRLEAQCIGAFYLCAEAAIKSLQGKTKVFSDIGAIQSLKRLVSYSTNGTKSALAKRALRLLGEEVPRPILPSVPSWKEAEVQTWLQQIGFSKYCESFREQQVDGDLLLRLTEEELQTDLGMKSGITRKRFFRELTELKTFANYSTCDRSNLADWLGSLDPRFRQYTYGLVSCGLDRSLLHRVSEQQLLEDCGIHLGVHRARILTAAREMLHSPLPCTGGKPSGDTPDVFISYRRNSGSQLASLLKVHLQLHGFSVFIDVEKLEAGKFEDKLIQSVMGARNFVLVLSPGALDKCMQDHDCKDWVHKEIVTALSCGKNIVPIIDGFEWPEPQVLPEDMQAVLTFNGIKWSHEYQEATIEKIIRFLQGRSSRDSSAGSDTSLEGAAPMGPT
# [12] = target: Mitogen-activated protein kinase 7 (Homo sapiens) (UniProt Q13164); experiment: ERK5 transactivation activators in reporter cells, primary screen, cell-based, HTS (AID 1508626;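 active means luciferase signal above three times the same-plate solvent-only control wells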;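 further: luciferase driven by Gal4-ERK5 fusion binding five Gal4 sites before minimal TATA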); conditions: HeLa Gal4-ERK5 transactivation, 18 h, at 5 µM, stronger effect = higher value
# Mitogen-activated protein kinase 7 (Homo sapiens), sequence (Q13164 whole entry, looked up, the tested form may be a part): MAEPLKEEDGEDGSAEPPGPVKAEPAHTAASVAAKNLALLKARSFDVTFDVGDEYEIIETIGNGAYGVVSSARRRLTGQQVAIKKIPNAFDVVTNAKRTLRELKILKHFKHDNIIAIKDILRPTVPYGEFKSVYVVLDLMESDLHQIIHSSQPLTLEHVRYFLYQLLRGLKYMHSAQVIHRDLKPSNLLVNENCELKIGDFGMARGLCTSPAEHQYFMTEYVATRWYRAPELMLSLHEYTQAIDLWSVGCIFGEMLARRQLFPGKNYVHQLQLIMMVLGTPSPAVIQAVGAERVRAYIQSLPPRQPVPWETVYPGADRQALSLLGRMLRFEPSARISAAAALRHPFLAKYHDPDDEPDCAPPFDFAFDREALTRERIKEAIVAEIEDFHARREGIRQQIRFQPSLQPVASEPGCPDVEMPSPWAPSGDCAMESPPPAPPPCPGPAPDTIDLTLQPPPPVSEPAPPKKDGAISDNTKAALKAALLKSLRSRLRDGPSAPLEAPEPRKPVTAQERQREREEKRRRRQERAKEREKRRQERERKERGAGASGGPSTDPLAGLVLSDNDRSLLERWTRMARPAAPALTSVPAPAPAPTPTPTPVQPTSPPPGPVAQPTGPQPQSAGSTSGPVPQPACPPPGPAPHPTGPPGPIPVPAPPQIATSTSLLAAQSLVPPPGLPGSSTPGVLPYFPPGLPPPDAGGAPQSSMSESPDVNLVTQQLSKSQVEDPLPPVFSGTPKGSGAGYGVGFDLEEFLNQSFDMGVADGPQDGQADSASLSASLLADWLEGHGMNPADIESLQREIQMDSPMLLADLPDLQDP
# [13] = survival rescue of mitochondrial mutant cells in low glucose, primary screen, MELAS cybrids, Rieske KO mouse fibroblasts, CellTiter-Glo (AID 1508586;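 active means mean z-score across replicates of 1.96 or higher in either the MELAS or the Rieske mutant cell line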;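 further: z relative to plate mean and SD of compound and empty wells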)
# [14] = growth inhibition of DIPG glioma cells, dose response, cell-based, JHH-DIPG-1, MIPE4.0, CellTiter-Glo, qHTS (AID 1347062; cut-off not given, nearly all actives have AC50 up to about 27 µM); conditions: JHH-DIPG-1 viability, CellTiter-Glo ATP luminescence
# [15] = growth inhibition of DIPG glioma cells, dose response, cell-based, SU-DIPG-IV, MIPE4.0, CellTiter-Glo, qHTS (AID 1347063; cut-off not given, nearly all actives have AC50 up to about 30 µM;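 further: compound exposure lasted 48 hours before the viability readout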); conditions: SU-DIPG-IV viability, CellTiter-Glo ATP luminescence
# [16] = growth inhibition of DIPG glioma cells, dose response, cell-based, SU-DIPG-XIII, MIPE4.0, CellTiter-Glo, qHTS (AID 1347061; cut-off not given, nearly all actives have AC50 up to about 37 µM;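 further: cells exposed to compound for 48 hours before readout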); conditions: SU-DIPG-XIII viability, CellTiter-Glo ATP luminescence
# [17] = polyglutamine-triggered caspase-3 activation inhibitors, cell-based (AID 1583); conditions: polyglutamine-induced caspase-3 activation, cell assay; stronger effect = higher value;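 tested at 10 µM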
# [18] = suppressors of polyQ aggregation in yeast, 75Q-TubU reporter (AID 1593); conditions: Yeast 75Q polyglutamine aggregation reporter
# [19] = rescue of polyQ-huntingtin neuronal dysfunction in worms, whole organism, C. elegans mechanosensory neurons, N-terminal huntingtin (AID 1599); conditions: touch response, stronger effect = higher value
# [20] = inhibitors of mitochondrial cytochrome c release, biochemical, purified mitochondria (AID 1603); conditions: stronger effect = lower value;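 further: mouse liver mitochondria challenged with calcium chloride; signal normalized to the plate average as 100%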
# [21] = inhibitors of polyQ protein aggregation (AID 1604); conditions: polyglutamine-induced protein aggregation inhibition assay; stronger effect = higher value; tested at 2.5 µM
# [22] = enhancers of glutamate uptake in motor neurons, MN-1 cell line (AID 1612); conditions: MN-1 motor neuron cells, stronger effect = higher value;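 further: tested at 1 µM final; 0% = mean of DMSO vehicle wells on each plate; positive means more glutamate uptake than control and negative means less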
# [23] = reducers of polyQ inclusions in PC12 cells, cell-based, NGF-treated PC12, GFPQ80 (AID 1614); conditions: PC12 NGF-treated GFP-polyQ80 inclusion reduction;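 further: lower means fewer inclusions and 0 means no inclusions at all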
# [24] = suppressors of polyglutamine aggregation in yeast, 75Q-TubH (AID 1616); conditions: S. cerevisiae 75Q-TubH polyglutamine aggregation suppression; stronger effect = higher value
# [25] = stronger effect = lower value, cell number ratio, induced over uninduced
# [26] = measured here: relative caspase fold change +Dox/-Dox
# [27] = measured here: total cells with miR-34 induction, stronger effect = lower value
# [28] = measured here: total cells without miR-34 induction
# [29] = MELAS cybrid survival, CellTiter-Glo 48 h, stronger effect = higher value
# [30] = Rieske KO mouse fibroblast survival, CellTiter-Glo 72 h
structure (smiles),measurement,setting,value
C=C[C@H]1CN2CCC1C[C@@H]2[C@@H](O)c1ccnc2ccc(OC)cc12 (some centres not stated),fluorescence slope change,[1],95% (active)
same,period change,[2],-0.225 h (inactive)
same,survival,[3],6.17 (inactive)
same,parasite load remaining,[4],28.6% (inactive)
same,viability,[4],94.6%
same,inhibition,[5],-1% (inactive)
same,fluorescence ratio (interference),[6],1 (inactive)
same,inhibition,[7],-0.543% (inactive)
same,fold change,[8]; [25],1.07 (inactive)
same,fold change,[8]; [26],1.29
same,cell count,[8]; [27],9920
same,cell count,[8]; [28],9300
same,outcome,[9],inactive
same,z-score,[10],-1.04 (inactive)
CO[C@H]1C[C@H](O[C@H]2[C@H](C)[C@@H](O[C@@H]3O[C@H](C)C[C@H](N(C)C)[C@H]3O)[C@@H](C)C[C@@]3(CO3)C(=O)[C@H](C)[C@@H](O)[C@@H](C)[C@@H](C)OC(=O)[C@@H]2C)O[C@@H](C)[C@@H]1O,parasite load remaining,[4],43.4% (inactive)
same,viability,[4],44.8%
same,inhibition,[7],-12.7% (inactive)
same,fold change,[8]; [25],0.882 (inactive)
same,fold change,[8]; [26],0.459
same,cell count,[8]; [27],8150
same,cell count,[8]; [28],9240
same,remaining NAD,[11],10 nM (inactive)
same,luciferase signal,[12],32 AU (inactive)
CO/N=C(\C(=O)N[C@@H]1C(=O)N2C(C(=O)O)=C(COC(N)=O)CS[C@H]12)c1ccco1,parasite load remaining,[4],120% (inactive)
same,viability,[4],107%
same,inhibition,[7],-1.88% (inactive)
same,fold change,[8]; [25],0.899 (inactive)
same,fold change,[8]; [26],1.25
same,cell count,[8]; [27],8800
same,cell count,[8]; [28],9790
same,z-score,[13]; [29],-0.736 (inactive)
same,z-score,[13]; [30],-1.31
same,remaining NAD,[11],10 nM (inactive)
same,luciferase signal,[12],48 AU (inactive)
C[N+]1(C)[C@@H]2CC[C@H]1CC(OC(=O)C(O)c1ccccc1)C2 (some centres not stated),inhibition,[7],-20.5% (inactive)
same,fold change,[8]; [25],0.938 (inactive)
same,fold change,[8]; [26],0.48
same,cell count,[8]; [27],8390
same,cell count,[8]; [28],8940
same,z-score,[13]; [29],-0.289 (inactive)
same,z-score,[13]; [30],-0.189
same,remaining NAD,[11],10 nM (inactive)
same,luciferase signal,[12],20 AU (inactive)
COc1ccc2ccc(=O)oc2c1CC=C(C)C,inhibition,[7],9.51% (inactive)
same,outcome,[14],inactive
same,outcome,[15],inactive
same,fold change,[8]; [25],0.94 (inactive)
same,fold change,[8]; [26],0.78
same,cell count,[8]; [27],8510
same,cell count,[8]; [28],9050
same,z-score,[13]; [29],-0.211 (inactive)
same,z-score,[13]; [30],-1.1
same,luciferase signal,[12],36 AU (inactive)
CN[C@@H]1[C@@H](O[C@H]2O[C@H](CO)[C@@H](N)[C@H](O)[C@H]2O)O[C@H]2C[C@@H](N)[C@@H](O[C@H]3[C@H](O)[C@@H](O)[C@H](N)C[C@@H]3N)O[C@@H]2[C@@H]1O,parasite load remaining,[4],21.5% (inactive)
same,viability,[4],69%
same,inhibition,[7],3.92% (inactive)
same,fold change,[8]; [25],0.906 (inactive)
same,fold change,[8]; [26],1.04
same,cell count,[8]; [27],9860
same,cell count,[8]; [28],10900
same,z-score,[13]; [29],0.598 (inactive)
same,z-score,[13]; [30],0.317
same,remaining NAD,[11],10 nM (inactive)
same,luciferase signal,[12],28 AU (inactive)
same,z-score,[10],0.86 (inactive)
NCC[C@H](O)C(=O)N[C@@H]1C[C@H](N)[C@@H](O[C@H]2O[C@H](CN)[C@@H](O)[C@H](O)[C@H]2O)[C@H](O)[C@H]1O[C@H]1O[C@H](CO)[C@@H](O)[C@H](N)[C@H]1O,parasite load remaining,[4],126% (inactive)
same,viability,[4],113%
same,inhibition,[7],-15.3% (inactive)
same,fold change,[8]; [25],0.816 (inactive)
same,fold change,[8]; [26],1.79
same,cell count,[8]; [27],8210
same,cell count,[8]; [28],10100
same,z-score,[13]; [29],-0.451 (inactive)
same,z-score,[13]; [30],-0.0793
same,remaining NAD,[11],10 nM (inactive)
same,luciferase signal,[12],60 AU (inactive)
CO/N=C(\C(=O)N[C@@H]1C(=O)N2C(C(=O)OCOC(=O)C(C)(C)C)=C(/C=C\c3scnc3C)CS[C@H]12)c1csc(N)n1,inhibition,[7],-4.41% (inactive)
same,outcome,[16],inactive
same,outcome,[14],inactive
same,remaining NAD,[11],10 nM (inactive)
CC[C@H](CO)NCCN[C@H](CC)CO,survival,[3],12.8 (inactive)
same,parasite load remaining,[4],28.5% (inactive) and 112% (inactive)
same,viability,[4],48.5% and 92.2%
same,inhibition,[7],-0.439% (inactive)
same,fold change,[8]; [25],0.912 (inactive)
same,fold change,[8]; [26],0.977
same,cell count,[8]; [27],8580
same,cell count,[8]; [28],9410
same,z-score,[13]; [29],0.519 (inactive)
same,z-score,[13]; [30],0.22
CC(=O)O[C@H]1C(=O)[C@@]2(C)[C@H]([C@H](OC(=O)c3ccccc3)[C@]3(O)C[C@H](OC(=O)[C@H](O)[C@@H](NC(=O)c4ccccc4)c4ccccc4)C(C)=C1C3(C)C)[C@]1(OC(C)=O)CO[C@@H]1C[C@@H]2O,parasite load remaining,[4],52.9% (inactive) and 35% (inactive)
same,viability,[4],43.2% and 79%
same,inhibition,[7],17.9% (inactive)
same,fold change,[8]; [25],0.873 (inactive) and 1.02 (inactive)
same,fold change,[8]; [26],1.16 and 1.19
same,cell count,[8]; [27],1550 and 2180
same,cell count,[8]; [28],1780 and 2140
same,z-score,[13]; [29],-1.19 (inactive) and -2.08 (inactive)
same,z-score,[13]; [30],0.25 and 0.578
same,remaining NAD,[11],10 nM (inactive)
same,luciferase signal,[12],36 AU (inactive)
same,z-score,[10],-0.295 (inactive)
N[C@@H](Cc1c[nH]c2ccccc12)C(=O)O,inhibition,[17],8.74%
same,score,[18],1.61
same,rescue above control,[19],-5.37
same,cytochrome c release ratio,[20],0.96
same,inhibition of aggregation,[21],63.4%
same,glutamate uptake change,[22],-7.55%
same,inclusion score,[23],2
same,aggregation suppression score,[24],1.04
same,period change,[2],0.11 h (inactive)
same,inhibition,[5],2% (inactive)
same,fluorescence ratio (interference),[6],1 (inactive)
same,inhibition,[7],3.98% (inactive)
same,fold change,[8]; [25],0.995 (inactive)
same,fold change,[8]; [26],0.835
same,cell count,[8]; [27],9660
same,cell count,[8]; [28],9710
same,outcome,[9],inactive
same,remaining NAD,[11],10 nM (inactive)
same,luciferase signal,[12],136 AU (inactive)
same,z-score,[10],0.315 (inactive)
